# In PubChem BioAssay AID1508601 (ICCB-Longwood Screening Facility, Harvard Medical School, 2020):
# The campaign covered roughly 5,700 compounds. About 85 (1%) were called active. The sample holds actives, similar compounds and a random draw of the others, so the mix is not that of the screen. No stated cut-off is given here; in the data, active means p53-positive nuclei above about 36% (passing the limit was not always enough); inactive means the rest.
# Experiments:
# [1] = p53 stabilisation in HPV-positive human cells, imaging, p53-positive nuclei imaging, 24 h, 48 h (AID 1508601); settings: 24/48 h
# [2] = molecular target: Cellular tumor antigen p53 (Homo sapiens) (UniProt P04637); assay: as above; settings: 24/48 h, stronger effect = higher value
# Chain of Cellular tumor antigen p53 (Homo sapiens) (P04637 whole entry, looked up): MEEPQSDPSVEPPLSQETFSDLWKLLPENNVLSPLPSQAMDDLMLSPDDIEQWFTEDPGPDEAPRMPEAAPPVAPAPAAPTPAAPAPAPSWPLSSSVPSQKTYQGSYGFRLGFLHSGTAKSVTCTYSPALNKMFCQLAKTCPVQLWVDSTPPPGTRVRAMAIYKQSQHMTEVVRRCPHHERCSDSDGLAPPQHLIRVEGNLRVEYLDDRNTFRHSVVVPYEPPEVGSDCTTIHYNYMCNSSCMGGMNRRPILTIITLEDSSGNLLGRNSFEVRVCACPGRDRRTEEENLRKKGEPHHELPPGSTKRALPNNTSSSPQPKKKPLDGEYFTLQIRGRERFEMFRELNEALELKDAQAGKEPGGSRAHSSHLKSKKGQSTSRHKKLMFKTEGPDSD
# [3] = measured here: cell number at 24 h, concentration not given here
# [4] = measured here: cell number at 48 h, concentration not given here
# [5] = measured here: p53 positive nuclei at 24 h, concentration not given here
smiles,measurement,setting,value
NC(=O)c1ncn(C2OC(CO)C(O)C2O)c1O (stereo not drawn),"nuclei count, normalised","[1]; measured here: cell number at 24 h, Library stock concentration: 500 nM",107%
same,"nuclei count, normalised","[1]; measured here: cell number at 24 h, Library stock concentration: 1.5 uM",106%
same,"nuclei count, normalised","[1]; measured here: cell number at 24 h, Library stock concentration: 4.6 uM",114%
same,"nuclei count, normalised","[1]; measured here: cell number at 24 h, Library stock concentration: 13.7 uM",113%
same,"nuclei count, normalised","[1]; measured here: cell number at 24 h, Library stock concentration: 41 uM",103%
same,"nuclei count, normalised","[1]; measured here: cell number at 24 h, Library stock concentration: 123 uM",107%
same,"nuclei count, normalised","[1]; measured here: cell number at 24 h, Library stock concentration: 370 uM",112%
same,"nuclei count, normalised","[1]; measured here: cell number at 24 h, Library stock concentration: 1.111 mM",97.9%
same,"nuclei count, normalised","[1]; measured here: cell number at 24 h, Library stock concentration: 3.333 mM",106%
same,"nuclei count, normalised","[1]; measured here: cell number at 24 h, Library stock concentration: 10 mM",104%
same,"nuclei count, normalised","[1]; measured here: cell number at 48 h, Library stock concentration: 500 nM",106%
same,"nuclei count, normalised","[1]; measured here: cell number at 48 h, Library stock concentration: 1.5 uM",107%
same,"nuclei count, normalised","[1]; measured here: cell number at 48 h, Library stock concentration: 4.6 uM",110%
same,"nuclei count, normalised","[1]; measured here: cell number at 48 h, Library stock concentration: 13.7 uM",108%
same,"nuclei count, normalised","[1]; measured here: cell number at 48 h, Library stock concentration: 41 uM",107%
same,"nuclei count, normalised","[1]; measured here: cell number at 48 h, Library stock concentration: 123 uM",107%
same,"nuclei count, normalised","[1]; measured here: cell number at 48 h, Library stock concentration: 370 uM",113%
same,"nuclei count, normalised","[1]; measured here: cell number at 48 h, Library stock concentration: 1.111 mM",105%
same,"nuclei count, normalised","[1]; measured here: cell number at 48 h, Library stock concentration: 3.333 mM",108%
same,"nuclei count, normalised","[1]; measured here: cell number at 48 h, Library stock concentration: 10 mM",102%
same,"p53-positive nuclei, normalised",[2]; Library stock concentration: 500 nM,-0.204% (inactive)
same,"p53-positive nuclei, normalised",[2]; Library stock concentration: 1.5 uM,-0.0465% (inactive)
same,"p53-positive nuclei, normalised",[2]; Library stock concentration: 4.6 uM,0.0159% (inactive)
same,"p53-positive nuclei, normalised",[2]; Library stock concentration: 13.7 uM,-0.0544% (inactive)
same,"p53-positive nuclei, normalised",[2]; Library stock concentration: 41 uM,-0.167% (inactive)
same,"p53-positive nuclei, normalised",[2]; Library stock concentration: 123 uM,-0.128% (inactive)
same,"p53-positive nuclei, normalised",[2]; Library stock concentration: 370 uM,-0.0645% (inactive)
same,"p53-positive nuclei, normalised",[2]; Library stock concentration: 1.111 mM,-0.129% (inactive)
same,"p53-positive nuclei, normalised",[2]; Library stock concentration: 3.333 mM,-0.208% (inactive)
same,"p53-positive nuclei, normalised",[2]; Library stock concentration: 10 mM,-0.16% (inactive)
same,"p53-positive nuclei, normalised","[2]; measured here: p53 positive nuclei at 24 h, Library stock concentration: 500 nM",-0.239%
same,"p53-positive nuclei, normalised","[2]; measured here: p53 positive nuclei at 24 h, Library stock concentration: 1.5 uM",-0.0183%
same,"p53-positive nuclei, normalised","[2]; measured here: p53 positive nuclei at 24 h, Library stock concentration: 4.6 uM",-0.139%
same,"p53-positive nuclei, normalised","[2]; measured here: p53 positive nuclei at 24 h, Library stock concentration: 13.7 uM",-0.19%
same,"p53-positive nuclei, normalised","[2]; measured here: p53 positive nuclei at 24 h, Library stock concentration: 41 uM",-0.128%
same,"p53-positive nuclei, normalised","[2]; measured here: p53 positive nuclei at 24 h, Library stock concentration: 123 uM",0.0805%
same,"p53-positive nuclei, normalised","[2]; measured here: p53 positive nuclei at 24 h, Library stock concentration: 370 uM",-0.0891%
same,"p53-positive nuclei, normalised","[2]; measured here: p53 positive nuclei at 24 h, Library stock concentration: 1.111 mM",-0.183%
same,"p53-positive nuclei, normalised","[2]; measured here: p53 positive nuclei at 24 h, Library stock concentration: 3.333 mM",-0.128%
same,"p53-positive nuclei, normalised","[2]; measured here: p53 positive nuclei at 24 h, Library stock concentration: 10 mM",-0.0747%
O=C(c1cn2cccnc2n1)N1CCCC(Cn2cc(C3CCCC3)nn2)C1 (stereo not drawn),"nuclei count, normalised",[1]; [3],84.5%
same,"nuclei count, normalised",[1]; [4],92.1%
same,"p53-positive nuclei, normalised",[2]; concentration not given here,-0.0576% (inactive)
same,"p53-positive nuclei, normalised",[2]; [5],-0.142%
C#C[C@]1(O)CCC2C3CCc4cc(O)ccc4C3CC[C@@]21C (stereo partly drawn),"nuclei count, normalised",[1]; [3],85.4%
same,"nuclei count, normalised",[1]; [4],37.7%
same,"p53-positive nuclei, normalised",[2]; concentration not given here,83% (active)
same,"p53-positive nuclei, normalised",[2]; [5],8.99%
